Test [1] can be described thus: Quantitative High-Throughput drug screen in 47 multiple myeloma cell lines against the NCATS MIPE library collection: XG6_PLB cell viability assay (AID 1919865). Further: nearly all actives have a fitted effect of over 40% in size. In outline: (§1)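 MIPE 4.0 approved/investigational drugs; 500 cells/well; 48 h 37 °C humidified 5% CO2; CTG luminescence readout; DMSO = 100%, media = 0% viability.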
Test [2] in a line: Quantitative High-Throughput drug screen in 47 multiple myeloma cell lines against the NCATS MIPE library collection: UTMC2_PLB cell viability assay (AID 1919868). Further: nearly all actives have a fitted effect of over 55% in size. The following applies: CellTiter-Glo ATP luminescence, 48 h; viability (% of DMSO control): at 45.8 µM (top of the series). In outline:
as §1
Background: Cellular ATP, detected with luciferase, serves as a proxy for viable cell number.

Test [3] can be described thus: Quantitative High-Throughput drug screen in 47 multiple myeloma cell lines against the NCATS MIPE library collection: PE2_PLB cell viability assay (AID 1919869). Further: nearly all actives have a fitted effect of over 35% in size. Put shortly: as §1
Test [4] in a line: Quantitative High-Throughput drug screen in 47 multiple myeloma cell lines against the NCATS MIPE library collection: PCM6_Riken cell viability assay (AID 1919870). Further: nearly all actives have a fitted effect of over 30% in size. In outline:
as §1

Test [5] can be described thus: Quantitative High-Throughput drug screen in 47 multiple myeloma cell lines against the NCATS MIPE library collection: RPMI8226_ATCC cell viability assay (AID 1919871). Further: nearly all actives have a fitted effect of over 30% in size. Put shortly:
as §1

The nature of test [6]: Quantitative High-Throughput drug screen in 47 multiple myeloma cell lines against the NCATS MIPE library collection: OPM2_DSMZ cell viability assay (AID 1919872). Further: nearly all actives have a fitted effect of over 30% in size. In outline:
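We plated 500 myeloma cells per well, pinned in MIPE 4.0 compounds, and incubated for 48 hours at 37C. ATP was then quantified with CellTiter-Glo, with DMSO and media-only wells defining 100% and 0%.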

Test [7] can be described thus: Quantitative High-Throughput drug screen in 47 multiple myeloma cell lines against the NCATS MIPE library collection: KMS28BM_JCRB cell viability assay (AID 1919874). Further: nearly all actives have a fitted effect of over 35% in size. Put shortly:
as §1

Test [8] is described as follows: Quantitative High-Throughput drug screen in 47 multiple myeloma cell lines against the NCATS MIPE library collection: XG1_PLB cell viability assay (AID 1919866). Further: nearly all actives have a fitted effect of over 35% in size. In outline:
as §1

Test [9] in a line: Quantitative High-Throughput drug screen in 47 multiple myeloma cell lines against the NCATS MIPE library collection: VP6_DJ cell viability assay (AID 1919867). Further: nearly all actives have a fitted effect of over 40% in size. In outline: as §1
Test [10] is described as follows: Quantitative High-Throughput drug screen in 47 multiple myeloma cell lines against the NCATS MIPE library collection: KMS11_JCRBsus cell viability assay (AID 1919873). Further: nearly all actives have a fitted effect of over 50% in size. Put shortly:
as §1

Consider 25 molecules from PubChem BioAssay (NCATS).

Inconclusive results are not listed. Calls of active or inactive are those of the source. The call rests on the fitted dose curve; in most records, active means well fitted cell-killing curve with a large enough effect; inconclusive means small, poorly fitted or top-dose-only effect, or effect the other way; inactive means no such curve, though single readings can be large or run the other way.
Potency means the concentration at half of the fitted maximal effect.

As to `CCCC[N+]1(C)[C@H]2CC(OC(=O)[C@H](CO)c3ccccc3)C[C@H]1[C@H]1O[C@H]12` (some centres not stated), the Potency entry in [1], in test [2], in [3], in test [4], in test [5] and in test [6] was “inactive” each time. Further, the Potency result in test [7] is “inactive”.
`CCNC(=O)C[C@@H]1N=C(c2ccc(Cl)cc2)c2cc(OC)ccc2-n2c(C)nnc21`: the Potency in [8] was 0.833 µM (active); in [9], 0.296 µM (active); in test [3], 2.96 µM (active); in [5], 1.18 µM (active); in test [10] it was 0.105 µM (active).
`CC=C(C)C(=O)N[C@@H](c1ccccc1)[C@@H](O)C(=O)O[C@H]1C[C@@]2(O)[C@@H](OC(=O)c3ccccc3)[C@@H]3[C@]4(OC(C)=O)CO[C@@H]4C[C@H](O)[C@@]3(C)C(=O)[C@H](OC(C)=O)C(=C1C)C2(C)C`: the Potency result in [8], in [9], in [2], in [3], in test [4] and in test [5] was “inactive” each time. Moreover, in test [10], the Potency result is “inactive”.
With `COCC1(CO)C(=O)C2CCN1CC2` (configuration not stated), the Potency was 20.9 µM (active) in [8]; 4.18 µM (active) in [9]; 11.8 µM (active) in test [2]; 2.96 µM (active) in [3]; 20.9 µM (active) in test [4]; 20.9 µM (active) in test [5]. The Potency in [6] is 11.8 µM (active); in [10], 7.43 µM (active); in test [7] it was 23.5 µM (active).
On to `NC1=NC(=O)N2CC12` (configuration not stated), for which the Potency in test [8] was 11.8 µM (active); in test [9], 14.8 µM (active); in test [3] it was 13.2 µM (active); in test [4], 8.33 µM (active). For the same molecule, the Potency entry in test [6], in test [10] and in test [7] was “inactive” throughout.
With `C[C@]12CC[C@H]3[C@@H](CCC4=CC(=O)CC[C@@]43C)[C@H]1CC[C@H]2OC(=O)CCC1CCCC1`, the Potency entry in test [8], in [9], in test [4], in test [6], in test [10] and in test [7] was “inactive” each time.
In the case of `C1=C2CCCN[C@H]2[C@@H]2C[C@H]1[C@@H]1CCCCN1C2`, the Potency entry in test [8], in test [2], in test [3], in test [4], in [5] and in test [6] was “inactive” each time. Further, the Potency entry in [10] and in [7] was “inactive” throughout.
On to `O=C(Oc1ccc([N+](=O)[O-])cc1)N1CCC(C(O)(c2ccc3c(c2)OCO3)c2ccc3c(c2)OCO3)CC1`, for which the Potency in test [1] and in [3] was 16.6 µM (active) throughout. In addition, the Potency entry in test [9], in [6], in test [10] and in test [7] was “inactive” in each case.
Consider `C[C@@H]1[C@H](O)[C@@H](C)C=CC=CCCC=CC=CC=CC=C[C@H](O[C@H]2O[C@@H](C)[C@H](O)[C@@H](N)[C@@H]2O)CC2O[C@](O)(C[C@@H](O)[C@H](O)CC[C@@H](O)C[C@@H](O)C[C@@H](O)CC(=O)O[C@H]1C)C[C@H](O)[C@H]2C(=O)O`, for which the Potency result in test [8], in test [9], in test [3], in test [4], in test [6] and in [10] was “inactive” in each case. The Potency result in test [7] was “inactive”.
Consider `O=C(N[C@H]1CN2CCC1CC2)c1ccc(Cl)cc1`, for which the figures for the Potency in test [8], in test [9] and in test [4] were 6.62 µM (active), 7.43 µM (active) and 8.33 µM (active), respectively. The Potency entry in test [5], in test [6] and in test [7] was “inactive” throughout.
As to `CN(C)NC(=O)CCC(=O)O`, the Potency was 26.4 µM (active) in test [8], 16.6 µM (active) in test [9], 0.0372 µM (active) in test [2] and 20.9 µM (active) in [4]. Also, the Potency result in [5], in test [6] and in test [10] was “inactive” in each case.
For the molecule `C[C@H]([C@H](O)CCC(C)(C)O)[C@H]1CC[C@@]2(O)C3=CC(=O)[C@@H]4C[C@@H](O)[C@@H](O)C[C@]4(C)[C@@H]3CC[C@]12C`, the Potency result in [1], in test [3], in [6] and in [10] was “inactive” in each case. In addition, the Potency in [5] is 20.9 µM (active).
In the case of `COc1ccc(N(C(=O)Oc2c(C)cccc2C)c2ccnc(Nc3ccc(N4CCN(C)CC4)cc3)n2)c(OC)c1`, the Potency in [8] was 0.296 µM (active); in test [9], 2.96 µM (active); in [3] it was 2.64 µM (active); in [4] it was 16.6 µM (active); in [5], 4.18 µM (active); in test [10] it was 9.35 µM (active). Also, in test [7], the Potency is 7.43 µM (active). For the same molecule, in test [2], the viability (% of DMSO control) was 84% (active).
For the molecule `COC1=C[C@@H]2[C@@H]3Cc4ccc(OC)c(O)c4[C@]2(CCN3C)CC1=O`, the Potency in [8] is 1.32 µM (active); in test [9] it was 2.35 µM (active); in test [2] it was 4.69 µM (active); in test [3], 9.35 µM (active); in [4], 2.64 µM (active). Besides, in test [5], the Potency entry was “inactive”.
Regarding `CCOC(=O)Nc1ccc(NCc2ccc(F)cc2)cc1N`, the Potency was 13.2 µM (active) in test [8] and 20.9 µM (active) in test [9]. Further, the Potency result in test [3], in test [6] and in [10] was “inactive” throughout.
On to `C=C[C@@H]1CN2CCC1C[C@H]2[C@H](O)c1ccnc2ccccc12` (some centres not stated), for which the Potency in test [8] was 16.6 µM (active); in test [9], 26.4 µM (active); in test [3] it was 20.9 µM (active); in [4], 14.8 µM (active); in [5], 18.7 µM (active).
As to `COc1ccc2c(c[n+](C)c3c4cc5c(cc4ccc23)OCO5)c1OC`, the Potency in test [8] was 2.64 µM (active); in test [9], 2.96 µM (active); in test [2], 5.26 µM (active); in test [3] it was 7.43 µM (active); in [4], 7.43 µM (active); in test [5] it was 8.33 µM (active). The Potency in [6] is 9.35 µM (active); in [10], 3.32 µM (active); in [7] it was 2.96 µM (active).
Consider `O=[N+]([O-])c1ncc[nH]1`, for which the Potency entry in [8], in test [2], in [3], in test [5] and in test [6] was “inactive” in each case.
Take `COc1cc2cc(c1Cl)N(C)C(=O)C[C@H](OC(=O)C(C)C)[C@]1(C)O[C@H]1[C@H](C)[C@@H]1C[C@@](O)(NC(=O)O1)[C@H](OC)C=CC=C(C)C2`: the Potency entry in test [8], in test [2], in test [3], in [4], in test [5] and in [6] was “inactive” throughout. For the same molecule, the Potency entry in test [10] and in [7] was “inactive” each time.
Consider `COC1=CC(C)=C[C@@H](C)[C@@H](O)[C@@H](C)CC(C)=CC=C[C@H](OC)[C@H]([C@@H](C)[C@@H](O)[C@H](C)[C@@]2(O)C[C@@H](O)[C@H](C)[C@@H](C(C)C)O2)OC1=O`, for which the Potency in [1] was 0.001 µM (active); in test [2], 0.001 µM (active); in test [3], 0.0118 µM (active); in [4], 9.35 µM (active); in [10] it was 0.0019 µM (active); in test [7], 20.9 µM (active).
For `CC(=O)Nc1ccc(OC[C@](C)(O)C(=O)Nc2ccc([N+](=O)[O-])c(C(F)(F)F)c2)cc1`, the Potency result in test [8], in [2] and in [4] was “inactive” throughout.
Turning to `CO[C@H]1CCC(O[C@H]2C[C@H]([C@]3(C)CC[C@]4(C[C@H](O)[C@@H](C)[C@@H]([C@@H](C)C=C(C)C(=O)[C@H](C)C[C@H](C)C(=O)O)O4)O3)O[C@]3(O[C@@H]([C@H]4O[C@@](O)(CO)[C@H](C)C[C@H]4C)C[C@H]3C)[C@H]2C)O[C@H]1C` (some centres not stated), the Potency in test [8] is 1.18 µM (active); in test [9] it was 1.05 µM (active); in test [2], 0.469 µM (active); in [3] it was 1.18 µM (active); in [4] it was 0.935 µM (active); in test [5] it was 0.935 µM (active). The Potency in test [6] is 0.296 µM (active); in test [10], 0.935 µM (active); in test [7] it was 0.332 µM (active).
As to `O=S(=O)(F)Cc1ccccc1`, the Potency in test [8] was 0.235 µM (active); in test [3], 0.105 µM (active); in [4], 2.64 µM (active). In addition, the Potency result in test [9], in [5], in test [6], in test [10] and in test [7] was “inactive” throughout.
Turning to `C[C@]12CC[C@H](O)CC1=CC[C@H]1[C@H]3CCC(=O)[C@@]3(C)CC[C@@H]12`, the figures for the Potency in test [8], in [4] and in test [10] were 7.43 µM (active), 16.6 µM (active) and 23.5 µM (active), respectively. Besides, the Potency result in test [2], in test [3] and in test [6] was “inactive” each time.
As to `O=c1[nH]c2ccc(Cl)cc2c(N[C@@H]2CN3CCC2CC3)c1-c1nc2ccccc2[nH]1`, the Potency was 0.264 µM (active) in test [8]; 0.132 µM (active) in test [9]; 0.332 µM (active) in test [2]; 0.0743 µM (active) in test [3]; 0.166 µM (active) in [4]; 5.9 µM (active) in [5]. For the same molecule, the Potency in [6] is 5.9 µM (active); in test [10], 0.235 µM (active); in test [7], 1.32 µM (active).
